Test results as given in PubChem BioAssay (NCI).
About 79,000 compounds went through this panel and 15% of them were active in at least one assay; those are over-represented in the sample as a whole. Rule as the data show it: active = growth inhibition above about 70%; inactive = the rest.

Experiments:
[1] = NCI Yeast Anticancer Drug Screen. Data for the rad50 strain (AID 155);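 also: 0% = growth of vehicle-only cultures of the same strain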; settings: S. cerevisiae rad50 strain growth inhibition; at 50.0 µM; stronger effect = higher value
Summary of the method: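 Relative growth inhibition (compound vs vehicle) was measured in yeast with a defined repair-gene alteration.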

[2] = NCI Yeast Anticancer Drug Screen. Data for the mec2-1 strain (AID 157); settings: S. cerevisiae mec2-1 strain, at 50.0 µM, stronger effect = higher value
Summary of the method: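 Each compound was tested on mec2-1 yeast, a strain altered in DNA damage repair or cell cycle control. Growth inhibition is reported relative to vehicle.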

[3] = NCI Yeast Anticancer Drug Screen. Data for the sgs1 mgt1 strain (AID 161);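 also: 0% = growth of cultures given vehicle only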; settings: S. cerevisiae sgs1 mgt1 strain, at 50.0 µM, stronger effect = higher value
Summary of the method: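 Read-out: growth inhibition vs vehicle controls. Cells: mutant yeast strain deficient in DNA damage repair.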

[4] = NCI Yeast Anticancer Drug Screen. Data for the cln2 rad14 strain (AID 165);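 also: 0% = growth equal to vehicle treated cultures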; settings: S. cerevisiae cln2 rad14 strain, at 50.0 µM, stronger effect = higher value
Summary of the method: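 Test compounds were added to cln2 rad14 yeast cultures; inhibition of growth was then determined by comparison with vehicle treatment.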

[5] = NCI Yeast Anticancer Drug Screen. Data for the bub3 strain (AID 167); settings: S. cerevisiae bub3 mutant strain, at 50.0 µM, stronger effect = higher value
Summary of the method: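 Screening used yeast with an engineered genetic alteration affecting cell cycle control. Compound-exposed cultures were compared with vehicle cultures, and reduced growth was taken as inhibition.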

[6] = NCI Yeast Anticancer Drug Screen. Data for the mlh1 rad18 strain (AID 175); settings: S. cerevisiae mlh1 rad18 strain growth inhibition; at 50.0 µM; stronger effect = higher value
Summary of the method: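 Inhibition values reflect reduced growth of mutant yeast versus vehicle-treated controls following compound exposure; the mutations affect DNA damage repair.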

Measured: growth inhibition

CN(C)C(=O)Sc1nnc(C(C)(C)C)o1
inactive: [1] -4.35% | [2] -5.9% | [3] -7.3% | [4] -23.4% | [5] 1.7% | [6] 4.2%

CCN(CC)CCCNc1c2c(nc3c(OC)cccc13)CCCC2
inactive: [1] -38.4% | [2] 10.7% | [3] -6.7% | [4] -41.6% | [5] 5.95% | [6] -2.45%

CC(C)OP(=O)(OC(C)C)/C(F)=N/Nc1ccc([N+](=O)[O-])cc1
inactive: [1] 36% | [2] 11.3% | [3] 23.1% | [4] -3.85% | [5] -6.15% | [6] 6.25%

CCCC(=O)Nc1cn(COC)c(C(=O)N2C[C@H]3C[C@@]34C2=CC(=O)c2[nH]cc(C)c24)n1
inactive: [1] 49.9% | [2] 22.1% | [3] 56% | [4] 19.9% | [5] 40.8% | [6] 58.8%

N=C1N=Nc2nc(C(C(=O)c3cccs3)c3nc4n(c3O)C(=N)N=N4)c(O)n21 (configuration not stated)
inactive: [1] -5.1% | [2] 17.1% | [3] -1.25% | [4] -15.3% | [5] 1.7% | [6] -12.3%

Cc1cccc(C2CCCCC2OS(C)(=O)=O)c1 (configuration not stated)
inactive: [1] -2.95% | [2] -6.4% | [3] -16.9% | [4] -10.1% | [5] 11.8% | [6] -13.6%

CS(=O)(=O)N/N=C1/C=C2C/C(=N\NS(C)(=O)=O)C=C2C1
inactive: [1] 27.6% | [2] -0.7% | [3] 47.5% | [4] 30.2% | [5] -1.2% | [6] 43.7%

CS(=O)(=O)NCC1OC(n2cnc3c(N)ncnc32)C(O)C1O (configuration not stated)
inactive: [1] 12.2% | [2] -9.3% | [3] 19% | [4] -5.95% | [5] 30.5% | [6] 1.8%

Nc1cnc(N)nc1
inactive: [1] -8.4% | [2] -18.8% | [3] -21.6% | [4] -24.4% | [5] 11.8% | [6] -17.2%

CSCCC(NC(=O)c1c(Cl)ccc(Cl)c1Cl)C(=O)O (configuration not stated)
inactive: [1] -8.45% | [2] -0.75% | [3] 18.6% | [4] -18.6% | [5] 0.6% | [6] -16.4%

FC(F)(F)C(F)(F)C(F)(F)C(F)(F)C(F)(F)C(F)(F)C(F)(F)c1noc(C(F)(F)C(F)(F)C(F)(F)C(F)(F)C(F)(F)C(F)(F)C(F)(F)F)n1
inactive: [1] -0.55% | [2] 6.5% | [3] -5.4% | [4] -5.25% | [5] 0.85% | [6] 17.4%

CC(=O)c1cccc(NC(=O)N2CCN(c3ccccc3)CC2)c1
inactive: [1] 11.4% | [2] 34% | [3] 20% | [4] 1.25% | [5] 23.9% | [6] 16.6%

Cc1ccc(NC(=O)C(=O)Cc2cccc[n+]2[O-])cc1C
inactive: [1] 25.4% | [2] 13.1% | [3] -4.1% | [4] 12.2% | [5] 9.05% | [6] -6.1%

Cc1cc(-n2cnc3c(Cl)ncnc32)ccc1N
inactive: [1] 10.8% | [2] 5.3% | [3] 0.95% | [4] 5.05% | [5] 10.8% | [6] -9.1%

CC(C)CC(NC(=O)C(CS)NC(=O)CN1C(=O)CCC1=O)C(N)=O (configuration not stated)
inactive: [1] 15.1% | [2] -2.5% | [3] 4.65% | [4] -17.1% | [5] 13.3% | [6] 19.8%

CC1(C)CC(C(N)=O)C(C)(C)N1O (configuration not stated)
inactive: [1] 13% | [2] 7.55% | [3] 23.6% | [4] 17.9% | [5] 23.8% | [6] 7.1%

Sc1ccccc1N=Cc1ccc(C=Nc2ccccc2S)cc1
inactive: [1] -15.8% | [2] -8.05% | [3] 7.1% | [4] 18.8% | [5] 4.45% | [6] -3.75%

COC(=O)C1=C(C(=O)OC)C2(C(=O)OC)OC1(OC)C(C1(C(=O)OC)C(C(=O)OC)=C1C(=O)OC)=C2C(=O)OC (configuration not stated)
inactive: [1] 16% | [2] 14.2% | [3] 8.9% | [4] 16.1% | [5] 1.25% | [6] 9.7%

COc1ccc2c(C)[n+]3ccc4cc(OC)c(OC)cc4c3cc2c1 (tested in a mixture with another compound)
inactive: [1] 21.5% | [2] 12.4% | [3] 22.9% | [4] -6.7% | [5] 22.5% | [6] 32.8%

CC(=O)CC(=O)OC1CCCC(C)C1 (configuration not stated)
inactive: [1] -9.55% | [2] 1% | [3] -17.9% | [4] -39.4% | [5] -22.8% | [6] -15.2%

CCN(CC)CC1CCCCCCCCCCC1=O (configuration not stated)
inactive: [1] -30.3% | [2] -17.9% | [3] -32.7% | [4] 17.4% | [5] -44% | [6] -28.9%

CC(C)=C1C=CC=C1
inactive: [1] -8% | [2] 0.65% | [3] 1.6% | [4] -5% | [5] 9.4% | [6] -6.95%

COc1nc(N)c([N+](=O)[O-])c(OC)n1
inactive: [1] -11.9% | [2] -14.8% | [3] -2.7% | [4] -28.2% | [5] -9.85% | [6] -19.4%

CCCCC(CC)CCC(O)C(O)C(C)C (configuration not stated) (tested in a mixture with another compound)
inactive: [1] -3.85% | [2] 3.2% | [3] -7.8% | [4] -14.3% | [5] -8.95% | [6] -14.8%

OCc1c(CO)c(Br)c2ccccc2c1Br
inactive: [1] 11.8% | [2] 3.75% | [3] 35% | [4] -6.45% | [5] 4.9% | [6] -6.2%

CSc1nc(N)cc(Cl)n1
inactive: [1] 7.75% | [2] -25.5% | [3] -12.4% | [4] 5.85% | [5] -1.9% | [6] -9.7%

COC(=O)C(=O)OC
inactive: [1] 27.1% | [2] -10% | [3] -11.3% | [4] -39% | [5] 1.15% | [6] -3.35%

CCCCn1cccc1
inactive: [1] 33.2% | [2] 10.2% | [3] 9.3% | [4] 15% | [5] 26.8% | [6] 26.4%

CC(=O)OCC12CC(c3ccoc3)OC3CCC4C(=O)OC(CC1C)C4(C)C32 (configuration not stated)
inactive: [1] -19.4% | [2] -29.4% | [3] -18.6% | [4] 4.3% | [5] -23.9% | [6] -22.8%

C=CC(C)(CCC=C(C)C)OC(C)=O (configuration not stated)
inactive: [1] 27.6% | [2] 5.75% | [3] 14.7% | [4] 1.9% | [5] 23.9% | [6] 34.7%

O=[N+]([O-])c1ccc2c(c1)Sc1ccccc1N2CCCCCl
inactive: [1] -24% | [2] -15.8% | [3] -49.2% | [4] -7.25% | [5] -1.8% | [6] -23.2%

CC(=O)Nc1ncc(Br)s1
inactive: [1] 6.75% | [2] 6.05% | [3] -18.4% | [4] -13.8% | [5] -9.4% | [6] 5.3%

S=C(Nc1ccccc1)Nc1nc(-c2ccccc2)c(N=Nc2ccc(Cl)cc2)s1
inactive: [1] 42.5% | [2] 2.6% | [3] 22.2% | [4] 18.6% | [5] -0.85% | [6] 9.45%

CC(=O)N(C1CCCCC1)C1CCCCC1
inactive: [1] 30.2% | [2] 20.6% | [3] 13.4% | [4] -2.05% | [5] -2.2% | [6] 45%

Cn1c(=O)c2ccccc2c2cc([N+](=O)[O-])ccc21
inactive: [1] -11.8% | [2] -5.05% | [3] -18.5% | [4] 1.1% | [5] 12.7% | [6] -4.2%

O=C(/C=C(\C(=O)c1ccccc1)c1ccccc1)c1ccc(-c2ccccc2)cc1
inactive: [1] 8.2% | [2] -2.35% | [3] -3.15% | [4] -6.9% | [5] -3.45% | [6] -16.9%

O=C(c1ccccc1)C1C(C(=O)c2ccccc2)C1c1ccccc1 (configuration not stated)
inactive: [1] -11.3% | [2] -4.45% | [3] 21.3% | [4] 3.4% | [5] 31.3% | [6] -16.1%
